Measured values taken from PubChem BioAssay (NCATS).
Inconclusive results are not listed. Where a call stands in place of a potency, no number is given. Calls of active or inactive are those of the source. The call rests on the fitted dose curve; in most records, active means well fitted cell-killing curve with a large enough effect; inconclusive means small, poorly fitted or top-dose-only effect, or effect the other way; inactive means flat fitted curve, though single readings scatter.

experiment: qHTS for Inhibitors of ATXN expression: Validation of Cytotoxic Assay (AID 588349); settings: cytotoxicity counter-screen for ATXN expression inhibitors, cell viability; series mostly up to 57.1 µM
Description: Spinocerebellar ataxia type 2 (SCA2) is a multisystem neurodegenerative disease caused by a dominantly-acting mutation leading to expansion of a polyQ domain in the ataxin-2 protein (ATXN2). SCA2 patients develop progressive ataxia and later lose function in other neuronal systems. Prominent parkinsonian signs develop in some patients. Similar to many neurodegenerative disorders, no symptomatic or disease-modifying treatments are known.
The primary objective of project is to identify compounds inhibiting ATXN2 expression and to test them for efficacy in SCA2 mouse models. To this end, in a collaboration between Dr. Daniel Scoles and scientists at NCGC, a cell-based assay adapted to high-throughput screening has been developed to screen the NIH Molecular Libraries Small Molecule Repository (MLSMR). Confirmed qHTS active compounds will be tested for toxicity against the human neuron-like SH-SY5Y cell line. This line is the parental cell type used to generate the transgenic line used in the primary assay, and so should provide an isogenic control to test the inherent toxicity of qHTS actives.
NIH Chemical Genomics Center [NCGC]
NIH Molecular Libraries Probe Centers Network [MLPCN]
Assay Submitter (PI): Stefan Pulst and Daniel Scoles, University of Utah
HEK293 cultured cells will be dosed with titrated compounds and incubated for 72 hr at 37 degrees C. Toxicity will be assessed using the CellTiter Glo kit (Promega), which uses intracellular ATP concentration as a viability marker.
Potency means the concentration at half of the fitted maximal effect.

Row | SMILES | Potency
1 | Nc1ccc(N2C(=O)c3ccccc3C2=O)c(Cl)c1 | inactive
2 | NCCS(=O)O | inactive
3 | C=C1C[C@@]23CC[C@H]4[C@@](C)(CCC[C@@]4(C)C(=O)O)[C@@H]2CC[C@]1(O)C3 | inactive
4 | O=C(N[C@@H](Cc1ccccc1)C(=O)CCl)OCc1ccccc1 | 3.55 µM (active)
5 | NC(N)=[N+]1CCc2ccccc2C1 | inactive
6 | COc1ccccc1N1CCN(CCN(C(=O)c2ccc(F)cc2)c2ccccn2)CC1 | inactive
7 | CC(=O)C(C)=O | inactive
8 | NCCCCN=C(N)N | inactive
9 | N=C(N)c1ccc(N)cc1 | inactive
10 | O=[N+]([O-])c1cccc2c(Br)[nH]nc12 | inactive
11 | Cc1cccc(C)c1OCC(N)C(C)C (stereo not given) | inactive
12 | [N-]=[N+]=Nc1ccc(C(=O)CSC[C@H](NC(=O)CC[C@H](N)C(=O)O)C(=O)NCC(=O)O)cc1 | inactive
13 | CCCCCCCCCCC(C)(C)C(=O)Nc1c(OC)cc(OC)cc1OC | inactive
14 | Brc1c(Br)c(Br)c2[nH]cnc2c1Br | inactive
15 | Clc1nccc2c1ccc1ccccc12 | inactive
16 | Cc1nc2n(c(=O)c1CCN1CCC(c3noc4cc(F)ccc34)CC1)CCCC2O (stereo not given) | inactive
17 | CC(N)(C(=O)O)c1ccc(C(=O)O)cc1 (stereo not given) | inactive
18 | C#CC(N)CCC(=O)O (stereo not given) | inactive
19 | Nc1ncnc2c1nc(Br)n2C1OC2COP(=O)(O)O[C@@H]2C1O (stereo not given in full) | inactive
20 | O=c1[nH]ccc2c(O)cccc12 | inactive

Row | SMILES | Potency
21 | Cn1cc(C(F)(F)F)nc1-c1ccc(OCC(O)CNCCOc2ccc(O)c(C(N)=O)c2)cc1 (stereo not given) | inactive
22 | CO/N=C(\C(=O)N[C@@H]1C(=O)N2C(C(=O)O)=C(CSc3nc(=O)c(O)nn3C)CSC12)c1csc(N)n1 (stereo not given in full) | inactive
23 | CC(=O)O[C@H]1Cc2ccccc2N(C(N)=O)c2ccccc21 | inactive
24 | CC[n+]1c(/C=C/C=C2/N(C)c3ccccc3C2(C)C)sc2ccccc21 | 3.16 µM (active)
25 | CC(=O)O[C@H]1CC2(C)[C@@H](C[C@@H](O)[C@H]3[C@@]4(C)CC[C@@H](O)[C@@H](C)[C@@H]4CC[C@@]32C)C1=C(CCC=C(C)C)C(=O)O (stereo not given in full) | inactive
26 | COCc1nc2c([nH]1)c(=O)n(C)c(=O)n2CC(C)C | inactive
27 | CNC(=O)c1cc2c(cn1)[nH]c1ccccc12 | inactive
28 | CCOC(=O)C12CC1/C(=N/O)c1ccccc1O2 (stereo not given) | inactive
29 | NCC(O)c1ccc(O)c(O)c1 (stereo not given) | inactive
30 | O=c1oc(Cl)c(Cl)c2ccccc12 | inactive
31 | N[C@H](C(=O)O)c1cc(O)cc(O)c1 | inactive
32 | CC(=O)NNC(=O)N1Cc2ccccc2Oc2ccc(Cl)cc21 | inactive
33 | C=C(C)C1CC=C(C(=O)O)CC1 (stereo not given) | inactive
34 | CC[C@@H]1Cc2cc(O)ccc2C2=C1c1ccc(O)cc1C[C@H]2CC | 22.4 µM (active)
35 | C=C1C[C@@]23CC[C@H]4[C@@](C)(CCC[C@@]4(C)C(=O)OC4OC(CO)C(O)C(O)C4O)[C@@H]2CC[C@]1(OC1OC(CO)C(O)C(O)C1OC1OC(CO)C(O)C(O)C1O)C3 (stereo not given in full) | inactive
36 | O=C(O)C1CCCNC1 (stereo not given) | inactive
37 | N[C@H](C(=O)O)[C@H](Cc1ccccc1)C(=O)O | inactive
38 | CCCCCC[C@@H]([C@@H](C)O)n1cnc2c(N)ncnc21 | inactive
39 | CN1CC(O)C(O)C(O)C1CO (stereo not given) | inactive
40 | CC[N+](CC)(CC)CC(=O)Nc1c(C)cccc1C | inactive
